Bioassay records: PubChem BioAssay, several laboratories
GDH-TPI inh: GDH-TPI coupling enzyme inhibitors, primary screen, artefact control for M. tuberculosis FBA inhibitor project, biochemical, absorbance, full deck. GDH-TPI coupled enzyme counterscreen, NADH absorbance. AID 588335, 2011. 360,000 tested, 1.2% active. inhibition, % at 4.8 µM; in the data active means inhibition above about 30%;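 further: 0% = DMSO wells and 100% = wells lacking the enzyme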
Mtb FBA inh: Mtb FBA enzyme inhibitors, primary screen, biochemical, fluorescence, strain H37Rv | Fructose-bisphosphate aldolase (Mycobacterium tuberculosis (strain ATCC 25618 / H37Rv)), … | purified M. tuberculosis FBA, fluorescence read-out | inhibition, % at 1 µM | 360,000 tested, 2.3% active | AID 588726, 2011; in the data active means inhibition above about 27%;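 further: 0% = vehicle and 100% = reference inhibitor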
BJeLR viability: MLPCN primary cell-based screen for lethality selective to Ras in HRASV12 cells. BJeLR (HRASV12) viability, CellTiter-Glo ATP luminescence, 48 h. inhibition, % (concentration not given with the values). 300,000 tested, 0.17% active; in the data active means inhibition above about 50%
PrPC surface inh: inhibitors of human cell surface prion protein PrPC, primary screen, cell-based, TR-FRET | Major prion protein (Homo sapiens), P04156 | TR-FRET read-out | 370,000 tested, 0.43% active | inhibition, % at 13.8 µM | AID 720596, 2013; in the data active means inhibition above about 24%; further: 0% = median of the test wells and 100% = reference compound wells
PfHsp40 yeast: rescue of yeast from PfHsp40 toxicity, primary screen, S. cerevisiae, ATP luminescence | S. cerevisiae expressing PfHsp40, growth rescue | 340,000 tested, 0.68% active | growth rescue, % at 12.5 µM; in the data active means growth rescue above about 28%, passing the limit was not always enough;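 further: yeast W303a lacking pdr1 and pdr3 grown in galactose medium; growth measured after three days at 30 °C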
PrP 5UTR inh: inhibition of PrP 5' UTR reporter expression; cell-based PrP 5' UTR mRNA reporter, plate reader; inhibition, % (concentration not given with the values); 340,000 tested, 0.35% active; AID 488862, 2010; in the data active means inhibition above about 52%; further: 0 = median of the neutral control wells
PrPC confirm: confirmation of inhibitors of cell surface human prion protein, confirmation, cell-based, TR-FRET. shares compounds with PrPC surface inh. cell surface PrPC level. inhibition, % at 13.8 µM. 1,500 tested, 65% active; in the data active means inhibition above about 25%
LD9 cytotox: cytotoxicity in LD9 cells, cytotoxicity control for cell surface PrPc inhibitor project, cell-based, luminescence, high throughput; shares compounds with PrPC surface inh; inhibition, % at 13.8 µM; luminescence viability; 1,500 tested, 29% active; in the data active means inhibition above about 9.5%
Starred values were filed as active, the others as inactive; . = no result shown. In the library only some 4.5% were active in any assay of this set; here they are far more common.

SMILES	GDH-TPI inh	Mtb FBA inh	BJeLR viability	PrPC surface inh	PfHsp40 yeast	PrP 5UTR inh	PrPC confirm	LD9 cytotox
COc1ccc(CCNc2ncnc3c2oc2ccccc23)cc1OC	8	-1	2	27*	2	-17	27*	20*
O=C(CSc1nnc(COc2ccc(Cl)cc2)n1Cc1ccco1)Nc1ccc2c(c1)OCO2	.	.	.	25*	.	.	22	3
CCN(CC)C(=O)Cn1cc(C(=O)C(=O)N2CCc3ccccc32)c2ccccc21	14	-1	1	53*	0	-26	13	-2
Cc1ccc(S(=O)(=O)N(C)CC(=O)NNC(=O)Cc2cccc(F)c2)cc1	-4	0	.	8	0	-22	.	.
NS(=O)(=O)c1ccc(NC(=O)CSc2ccc3ccccc3n2)cc1	18	-1	8	36*	-2	0	43*	-1
O=C(CSc1ncnc2ccccc12)Nc1cccc(S(=O)(=O)N2CCOCC2)c1	0	1	3	68*	1	-45	66*	3
O=C(CCl)Nc1ncc(S(=O)(=O)c2ccc([N+](=O)[O-])cc2)s1	11	-4	.	-16	0	1	.	.
CS(=O)(=O)c1ccc(-c2csc(C(O)c3cccc(Cl)c3)n2)cc1 (stereo not given)	-8	0	.	5	.	.	.	.
Cc1ccccc1-n1ccnc1SCC(=O)NCc1ccco1	-2	1	7	3	0	-19	.	.
NC(=O)c1nn(-c2cccc(Cl)c2)c(=O)cc1O	10	0	-7	49*	0	-11	49*	-8
CCCc1c(-c2ccc(F)cc2F)ncn1Cc1ccccc1OC	.	.	.	25*	.	.	7	9
CCCNC(=O)CSc1nc(COc2ccccc2)nc2ccccc12	1	-2	-3	29*	0	-24	41*	-3
CCN(CC(=O)Nc1c(F)cccc1F)C(=O)c1cc(-c2cccs2)nn1-c1ccccc1	1	2	0	25*	-1	-20	28*	-8
Cc1cc2ccccc2n1CCNC(=O)Cc1ccccc1	4	3	5	27*	-1	-8	14	-4
CC(=O)Nc1ccc(S(=O)(=O)Nc2nc3ccc(C)cc3s2)cc1	-8	2	-1	2	-1	-20	.	.
CCc1cc(C(=O)N2CCCC(C(=O)c3ccc(C(F)(F)F)cc3)C2)n(C)n1 (stereo not given)	-15	-2	2	10	-1	4	.	.
O=C(CCc1ccccc1)Nc1ccccc1C(=O)NCc1ccco1	0	2	-16	8	1	-1	.	.
Cc1cc2cc(CNC(=S)Nc3ccc(OC(F)(F)F)cc3)ccc2n1C	4	1	-23	27*	0	-6	34*	-4
COc1ccccc1OCC(=O)OC/C(O)=C(\C#N)c1nc2ccccc2[nH]1	5	0	-6	31*	0	-27	54*	64*
COC(=O)CSc1nc(-c2ccccc2)nc2ccc(F)cc12	5	-1	-4	49*	-1	-28	107*	-4
O=C(N/N=C/c1c[nH]c2ccc(Br)cc12)c1ccn(Cc2ccc(Cl)cc2Cl)n1	15	3	2	-2	-1	5	.	.
COc1ccc(N2CCN(C(=O)C3COc4ccccc4O3)CC2)cc1 (stereo not given)	-8	-2	10	-6	-1	-6	.	.
Cc1nc2ccc([N+](=O)[O-])cc2c(=O)n1Cc1ccc(Cl)cc1	6	2	-6	-2	0	-5	.	.
O=C(CSc1nncc2ccccc12)Nc1ccc(F)cc1	10	-2	-16	37*	1	-16	48*	-5
Cc1ccc2c(Cl)c(C(=O)NCc3cccnc3)sc2c1	0	0	-7	29*	-1	-7	43*	-6
SMILES	GDH-TPI inh	Mtb FBA inh	BJeLR viability	PrPC surface inh	PfHsp40 yeast	PrP 5UTR inh	PrPC confirm	LD9 cytotox
COc1ccc2[nH]c3c(C)c4ccncc4c(C)c3c2c1	-4	2	101*	34*	8	-2	34*	42*
O=c1[nH]c(Cc2ccccn2)nc2scc(-c3ccccc3Cl)c12	6	-1	4	26*	3	-12	11	-4
CCOc1c(C)cnc2c1c(=O)n(Cc1ccccc1Cl)c(=O)n2C	-3	0	-15	6	-2	-25	.	.
S=C(NCc1ccccc1)Nc1cccc2ccccc12	6	8	-7	2	0	5	.	.
COc1cccc(-c2cc(N3CCN(C(=O)c4ccoc4)CC3)n3nc(-c4cccc(Cl)c4)cc3n2)c1	9	2	.	-1	.	.	.	.
Cc1cc(=O)[nH]c(SCC(=O)Nc2cccc(C)c2C)n1	.	.	.	0	.	.	.	.
O=C(CCc1ccccc1)N[C@H]1[C@@H](OC(=O)c2cccnc2)CCC[C@]12C(=O)N(Cc1ccccc1)c1ccccc12	.	.	.	-8	.	.	.	.
C=CCNC(=O)c1onc(CSc2ccc(OC)cc2)c1C(=O)O	6	0	-7	37*	-2	-22	5	-6
c1csc(CNc2ncnc3nc[nH]c23)c1	-9	0	8	-2	0	-20	.	.
Cc1cc(C)c2c(N)c(C(=O)Nc3ccccc3F)sc2n1	11	26	-11	-7	5	-84	.	.
O=C(O)CC(NC(=O)Cc1ccccc1)c1cc([N+](=O)[O-])ccc1Cl (stereo not given)	-7	-3	-2	-12	0	-13	.	.
COc1ccc(CCCNC(=O)C2(C)Cc3c(-c4cccc(C(N)=O)c4)ccnc3O2)cc1 (stereo not given)	12	2	.	4	.	.	.	.
CCc1ccccc1NC(=O)CCN1C(=O)C2CC=CCC2C1=O (stereo not given)	3	-2	-3	-3	-1	-22	.	.
